Assay [1] in a line: NCI Yeast Anticancer Drug Screen. Data for the rad50 strain (AID 155).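 Further: 0% = growth of vehicle-only cultures of the same strain.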 The note with it: S. cerevisiae rad50 strain growth inhibition; at 50.0 µM; stronger effect = higher value. In short, it runs like this:
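Inhibition values express reduced yeast growth in compound-treated cultures relative to vehicle-treated controls.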

Assay [2] is described as follows: NCI Yeast Anticancer Drug Screen. Data for the mec2-1 strain (AID 157). The note with it: S. cerevisiae mec2-1 strain, at 50.0 µM, stronger effect = higher value. In short, it runs like this:
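Compounds were applied to mec2-1 yeast cells. Their growth was then compared with that of vehicle-treated cultures to give growth inhibition.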

Assay [3] can be described thus: NCI Yeast Anticancer Drug Screen. Data for the sgs1 mgt1 strain (AID 161).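 Further: 0% = growth of cultures given vehicle only.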 The note with it: S. cerevisiae sgs1 mgt1 strain, at 50.0 µM, stronger effect = higher value. In short, it runs like this: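 Yeast cells carrying a defined DNA-repair defect were exposed to test compounds. Growth inhibition was measured relative to vehicle-treated controls.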
Assay [4] can be described thus: NCI Yeast Anticancer Drug Screen. Data for the cln2 rad14 strain (AID 165).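 Further: 0% = growth equal to vehicle treated cultures.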 The note with it: S. cerevisiae cln2 rad14 strain, at 50.0 µM, stronger effect = higher value. Summed up:
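Strain: cln2 rad14 yeast, altered in cell cycle control and DNA damage repair. Read-out: growth inhibition vs vehicle.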

Assay [5] in a line: NCI Yeast Anticancer Drug Screen. Data for the bub3 strain (AID 167). The note with it: S. cerevisiae bub3 mutant strain, at 50.0 µM, stronger effect = higher value. Summed up:
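Steps: expose the mutant yeast strain to compound; grow alongside vehicle-treated cultures; measure growth; express inhibition against the vehicle cultures.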

Assay [6] can be described thus: NCI Yeast Anticancer Drug Screen. Data for the mlh1 rad18 strain (AID 175). The note with it: S. cerevisiae mlh1 rad18 strain growth inhibition; at 50.0 µM; stronger effect = higher value. In short, it runs like this:
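A repair-deficient yeast strain is exposed to test compound, and growth is scored relative to vehicle-treated controls.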

Growth inhibition data for 20 compounds are collected here from PubChem BioAssay (NCI).

Each structure is given as a SMILES string. The panel holds about 79,000 compounds, 15% with a hit somewhere; the sample as a whole holds those more often. A number with no mark means an inactive call. The source made the active and inactive calls. No stated cut-off is given here; in the data, active means growth inhibition above about 70%; inactive means the rest.

On to `O=C1C2=C(Nc3cc([N+](=O)[O-])ccc3N2)OC1c1ccc2c(c1)OCO2` (stereo not given), for which the growth inhibition in assay [1] was -10.4%; in assay [2], -16.9%; in assay [3], -15.1%; in assay [4], 5.75%; in assay [5], -28.2%; in assay [6], -5.45%.
Consider `CCN(CC)CCCC(C)Nc1c2cc(OC)cc(C)c2nc2c(C)c(Cl)ccc12` (stereo not given), for which the growth inhibition in assay [1] was 21.6%; in assay [2], 50.6%; in assay [3], 13.8%; in assay [4], 19.2%; in assay [5] it was 4.35%; in assay [6] it was 29.4%.
As for `O=C(CCCN1CCC(O)(c2ccc(Cl)cc2)CC1)c1ccc(N2CCC(O)CC2)cc1`, the growth inhibition was 0.8% in assay [1]; -2.05% in assay [2]; -0.65% in assay [3]; -44.6% in assay [4]; 4.4% in assay [5]; 1.1% in assay [6].
For the compound `O=C1Nc2ccccc2N=NN1CCCl`, the growth inhibition is 22.2% in assay [1]; 6.4% in assay [2]; -2.85% in assay [3]; 1.85% in assay [4]; -7.3% in assay [5]; -18.4% in assay [6].
In the case of `CC(C)=Cc1ccccc1C1(C)C(c2ccccc2)=C1c1ccccc1`, the growth inhibition was -3.35% in assay [1]; 8.6% in assay [2]; -9.25% in assay [3]; 26.1% in assay [4]; -0.3% in assay [5]; -3.6% in assay [6].
As for `O=C(NCCCBr)Nc1cccc2c1CCCC2`, the growth inhibition in assay [1] is -7.45%; in assay [2] it was 5.9%; in assay [3], 2.5%; in assay [4], -31.5%; in assay [5], -20.9%; in assay [6] it was -21.1%.
For `CCCC(=O)OC1C(CO)OC(n2cc(F)c(=O)[nH]c2=O)C1F` (stereo not given), the growth inhibition in assay [1] is -7.85%; in assay [2], 6.4%; in assay [3] it was -8.6%; in assay [4] it was -15.7%; in assay [5], 3.75%; in assay [6], -17.8%.
As for `CC(=O)CC(C)(C)NC(=S)Nc1ccc(C)cc1`, the growth inhibition is 22.6% in assay [1]; 46.1% in assay [2]; 15.3% in assay [3]; -10.7% in assay [4]; 99.2% (active) in assay [5]; 42.3% in assay [6].
Regarding `NC1=C(O)C(=O)C(c2ccc3c(c2)CCC3)O1` (stereo not given), the growth inhibition in assay [1] was -24.5%; in assay [2], -14.7%; in assay [3], -22.4%; in assay [4] it was -12.6%; in assay [5] it was -14%; in assay [6], -9.1%.
Turning to `CCOC(=O)/C(=C/c1cccc2ccccc12)P(=O)(OCC)OCC`, the growth inhibition is 36.6% in assay [1]; 50.9% in assay [2]; 51.7% in assay [3]; 29.4% in assay [4]; 37.1% in assay [5]; 52.4% in assay [6].
For `CC(=O)Nc1ccc(S(=O)(=O)n2c(=O)oc3cc(Cl)ccc32)cc1`, the growth inhibition in assay [1] was 3.4%; in assay [2], -2.6%; in assay [3], 3.1%; in assay [4], -2.4%; in assay [5] it was 2.95%; in assay [6], 13.5%.
In the case of `c1ccc(N=C2NNC(=Nc3ccccc3)NN2)cc1`, the growth inhibition in assay [1] is -17.9%; in assay [2], 2.2%; in assay [3], 5.4%; in assay [4], 1.85%; in assay [5], 3.35%; in assay [6] it was 7.65%.
As to `CCOC(=O)/C(C#N)=N/Nc1ccc(S(=O)(=O)NC(C)=O)cc1`, the growth inhibition in assay [1] is -16.6%; in assay [2], -10.5%; in assay [3], 5.8%; in assay [4] it was 11.5%; in assay [5] it was -2.95%; in assay [6], -4.4%.
For the compound `CC1(C)CC(=O)C(/C=N/C(=S)NCCc2ccccc2)=C(O)C1`, the growth inhibition is -22.8% in assay [1]; -53.4% in assay [2]; -21.3% in assay [3]; -2.85% in assay [4]; -14.8% in assay [5]; -7.6% in assay [6].
As to `Cc1ccc(C(=O)N/N=C/c2c(O)ccc3ccccc23)cc1`, the growth inhibition in assay [1] is -4.7%; in assay [2], 20.7%; in assay [3] it was 9.95%; in assay [4], -24.9%; in assay [5], 38.5%; in assay [6] it was 27.1%.
As to `O=C(O)COc1ccc(C(=O)/C(SS/C(C(=O)c2ccc(OCC(=O)O)c(Cl)c2Cl)=C2\C=C(c3ccc(F)cc3)SS2)=C2/C=C(c3ccc(F)cc3)SS2)c(Cl)c1Cl`, the growth inhibition was -35% in assay [1]; -28.4% in assay [2]; -14.2% in assay [3]; 1.8% in assay [4]; -22.3% in assay [5]; 83.7% (active) in assay [6].
As to `O=c1[nH]c(-c2cccnc2)nnc1-c1ccc(Cl)cc1`, the growth inhibition in assay [1] is 17.1%; in assay [2] it was 2.4%; in assay [3] it was 10.4%; in assay [4], 28.4%; in assay [5], 27.9%; in assay [6], 4.2%.
Consider `COc1ccc2c(C)cc(N/N=C(\C)c3cn(C)n(-c4ccccc4)c3=O)nc2c1`, for which the growth inhibition in assay [1] is -2.25%; in assay [2], -7.1%; in assay [3] it was -5.95%; in assay [4], 13.2%; in assay [5] it was -1.8%; in assay [6], 1.65%.
With `Cc1n[nH]c(=S)[nH]c1=S`, the growth inhibition in assay [1] was -14.3%; in assay [2] it was -5.1%; in assay [3] it was 9.4%; in assay [4], -42.1%; in assay [5], -23.2%; in assay [6], 14.4%.
For `CN(C)C1=C(c2ccccc2)C(=O)C(c2ccccc2)=C1c1ccccc1`, the growth inhibition in assay [1] was 39.8%; in assay [2], 3.25%; in assay [3], 22.1%; in assay [4] it was -32.3%; in assay [5], 7.05%; in assay [6], 13.3%.
